# The campaign covered roughly 5,600 compounds. About 150 (2.7%) showed an effect of 50% or more. The sample as a whole holds a higher share of strong results than the screen did.
# Assays:
# [1] = biological target: T1, Protein deacetylase HDAC6 (Homo sapiens) (UniProt Q9UBN7); settings: at 10 µM
# T1 sequence (whole entry): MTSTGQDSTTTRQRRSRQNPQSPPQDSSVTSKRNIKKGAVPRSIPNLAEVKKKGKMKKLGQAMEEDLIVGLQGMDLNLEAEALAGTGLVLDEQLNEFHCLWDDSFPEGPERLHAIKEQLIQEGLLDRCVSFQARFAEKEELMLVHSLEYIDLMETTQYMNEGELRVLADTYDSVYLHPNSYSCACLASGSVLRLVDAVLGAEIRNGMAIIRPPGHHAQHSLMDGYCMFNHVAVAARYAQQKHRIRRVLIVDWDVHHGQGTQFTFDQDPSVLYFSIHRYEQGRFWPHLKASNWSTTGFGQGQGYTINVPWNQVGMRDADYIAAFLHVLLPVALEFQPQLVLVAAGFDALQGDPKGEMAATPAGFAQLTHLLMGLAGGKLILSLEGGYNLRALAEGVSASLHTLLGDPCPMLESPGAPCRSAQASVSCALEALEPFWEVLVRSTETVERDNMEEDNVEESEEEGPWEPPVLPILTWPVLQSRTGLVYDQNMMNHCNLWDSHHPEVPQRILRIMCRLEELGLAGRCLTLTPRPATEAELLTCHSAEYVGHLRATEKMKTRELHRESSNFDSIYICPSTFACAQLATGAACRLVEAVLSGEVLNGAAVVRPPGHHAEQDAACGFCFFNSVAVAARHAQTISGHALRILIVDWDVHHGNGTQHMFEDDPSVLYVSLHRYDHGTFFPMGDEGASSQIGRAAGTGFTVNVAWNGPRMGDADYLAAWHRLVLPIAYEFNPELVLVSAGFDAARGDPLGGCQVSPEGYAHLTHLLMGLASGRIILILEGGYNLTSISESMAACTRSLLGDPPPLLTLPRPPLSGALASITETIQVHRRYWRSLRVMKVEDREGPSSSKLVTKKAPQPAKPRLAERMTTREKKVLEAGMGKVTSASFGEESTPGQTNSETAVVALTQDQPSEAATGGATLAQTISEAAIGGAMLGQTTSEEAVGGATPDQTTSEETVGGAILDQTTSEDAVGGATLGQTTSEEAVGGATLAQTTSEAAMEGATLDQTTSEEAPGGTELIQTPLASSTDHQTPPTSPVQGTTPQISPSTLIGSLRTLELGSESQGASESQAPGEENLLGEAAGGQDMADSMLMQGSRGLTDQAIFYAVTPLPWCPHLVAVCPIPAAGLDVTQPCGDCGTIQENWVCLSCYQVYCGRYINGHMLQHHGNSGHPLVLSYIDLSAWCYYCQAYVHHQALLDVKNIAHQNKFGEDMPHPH
# [2] = biological target: Protein deacetylase HDAC6 (Homo sapiens) (UniProt Q9UBN7); settings: at 10 µM; remark: listed apart in the source
molecule,measurement,setting,value
CC(=O)OC1C[C@H]2C(C)(C)C(=O)C=C[C@]2(C)[C@H]2CC[C@@]3(C)[C@H](c4ccoc4)OC(=O)[C@H]4O[C@]43[C@]12C (stereo not given in full),inhibition,[1],-9.28%
CCOc1ccc(-c2ccc(Cn3c(CC(C)(C)C(=O)O)c(SC(C)(C)C)c4cc(OCc5ccc(C)cn5)ccc43)cc2)cn1,inhibition,[1],-4.44%
O=C(O)CCn1c2c(c3ccccc31)C[C@H](NS(=O)(=O)c1ccc(F)cc1)CC2,inhibition,[1],0.51%
N=C(N)c1ccc(/N=N/Nc2ccc(C(=N)N)cc2)cc1,inhibition,[1],-8.86%
NCc1ccc(S(N)(=O)=O)cc1,inhibition,[1],0.53%
O=C(COc1ccc(Cl)cc1)N1CCN(Cc2ccc3c(c2)OCO3)CC1,inhibition,[1],-0.58%
CCC(CC)Nc1nc(C)c(-c2ccc(OC(F)(F)F)cc2OC)nc1OC,inhibition,[1],-3.03%
Clc1cccc(C(c2ccc3[nH]cnc3c2)n2ccnc2)c1 (stereo not given),inhibition,[1],0.23%
COc1cc(-n2cnc3cc(-c4ccc(Cl)cc4)sc3c2=O)ccc1OCCN1CCCC1,inhibition,[1],2.09%
Cc1cc(C)c(N(Cc2ccccc2)S(=O)(=O)c2ccc(OCCNC(=O)c3cc4ccccc4o3)cc2)c(C(=O)NO)c1,inhibition,[1],-0.11%
N#C/C(=C\c1ccc(O)c(O)c1)C(=O)NCCCCc1ccccc1,inhibition,[1],1.74%
CNC(=O)c1ccccc1Sc1ccc2c(/C=C/c3ccccn3)n[nH]c2c1,inhibition,[1],98.1%
COc1ccc(Cl)c(Nc2nc3ccccc3nc2NS(=O)(=O)c2cccc(NC(=O)C(C)(C)N)c2)c1,inhibition,[1],-9.43%
CC[N+](CC)(CC)CCOc1ccc(/C=C/c2ccccc2)cc1,inhibition,[1],-3.25%
CCS(=O)(=O)c1ccc2oc(-c3ccc4ccccc4c3)nc2c1,inhibition,[1],37.2%
CCOC(=O)c1cc2ccc(O)cc2oc1=O,inhibition,[1],86.3%
COc1cccc(-c2ccc(NC(=O)C3=C(C(=O)O)CCC3)c(F)c2)c1,inhibition,[1],94%
CO[C@H]1/C=C/O[C@@]2(C)Oc3c(C)c(O)c4c(O)c(cc(O)c4c3C2=O)NC(=O)/C(C)=C\C=C\C(C)[C@H](O)[C@@H](C)[C@@H](O)[C@@H](C)[C@H](OC(C)=O)[C@@H]1C (stereo not given in full),inhibition,[1],1.34%
COc1ccccc1C(=O)Nc1cc2c(cc1N1CCCC1)n(C)c(=O)n2C,inhibition,[1],-4.48%
c1ccc(N2CCN(Cc3nc4ccccc4[nH]3)CC2)nc1,inhibition,[1],1.74%
Cc1[nH]c(/C=C2\C(=O)Nc3ccccc32)c(C)c1CCC(=O)O,inhibition,[1],8.55%
CC1(C)CCC(C)(C)c2cc(NC(=O)c3ccc(C(=O)O)cc3)ccc21,inhibition,[1],-2.96%
CN1C(=O)N[C@H](Cc2c[nH]c3c(Cl)cccc23)C1=O,inhibition,[1],2.4%
CCCCOCCOc1nc(-c2ccc(C(=O)O)c(F)c2)sc1C,inhibition,[1],0.11%
NC(=O)c1ccc([N+](=O)[O-])cc1Cl,inhibition,[1],3.17%
CNC(=O)c1c(C)oc2cc(Oc3ncnc4cc(OC)c(OC)cc34)ccc12,inhibition,[1],14.7%
CCC(CC)Nc1cc(C)nc(Oc2c(C)cc(C)cc2C)c1C,inhibition,[1],-6.76%
CCCCOc1ccc(CC(=O)NO)cc1,inhibition,[1],75.5%
CC(C)C[C@@H](NC(=O)OCC1c2ccccc2-c2ccccc21)C(=O)O,inhibition,[1],3.37%
"CARBOPLATIN, CHEMBL1351",inhibition,[2],-2.28%
CC(=O)Nc1ccc(C(=O)O)cc1,inhibition,[1],-3.9%
Clc1cccc(Cl)c1CSc1nnc(-c2cnccn2)s1,inhibition,[1],5.02%
CCc1nc(C(N)=O)c(Nc2ccc(N3CCC(N4CCN(C)CC4)CC3)c(OC)c2)nc1NC1CCOCC1,inhibition,[1],0.8%
COc1ccccc1N1CCN(CC(O)COc2cc(OC)c(OC)c(OC)c2)CC1 (stereo not given),inhibition,[1],-4.5%
O=c1[nH]cnc2ccccc12,inhibition,[1],-1.07%
Cc1cccc(NC(=O)CN2CCC(c3ccccn3)CC2)c1,inhibition,[1],32%
O=C(/C=C/c1cccc(S(=O)(=O)Nc2ccccc2)c1)NO,inhibition,[1],97.7%
CCCCc1nc2cc(/C=C/C(=O)NO)ccc2n1CCN(CC)CC,inhibition,[1],97.3%
O=c1c(O)c(-c2ccc(O)cc2)oc2cc(O)cc(O)c12,inhibition,[1],47.1%
O=c1cc(-c2ccccc2)oc2cc(O)cc(O)c12,inhibition,[1],72.7%
COC[C@@H](c1ccc(C(F)(F)F)cc1)N1CCN(C2(C)CCN(C(=O)c3c(C)ncnc3C)CC2)C[C@@H]1C,inhibition,[1],6.58%
"ACRIFLAVINE HYDROCHLORIDE, CHEMBL5219995",inhibition,[2],7.54%
Cc1n[nH]c2ccc(-c3cncc(OC[C@@H](N)Cc4ccccc4)c3)cc12,inhibition,[1],-5.53%
Oc1cccc(-c2c3nc(c(-c4cccc(O)c4)c4ccc([nH]4)c(-c4cccc(O)c4)c4nc(c(-c5cccc(O)c5)c5ccc2[nH]5)CC4)C=C3)c1,inhibition,[1],2.63%
N[C@H](Cc1c[nH]cn1)C(=O)O,inhibition,[1],5.27%
COc1ccc(-c2cc(=O)c3c(O)cc(O)cc3o2)cc1O,inhibition,[1],52.3%
O=C(Nc1ccc(F)cc1)N1CCc2ccccc2C1c1ccc(C(F)(F)F)cc1 (stereo not given),inhibition,[1],-5.96%
Cc1[nH]nc(C(F)(F)F)c1Cc1sc2c(c1C(=O)N1C[C@](C)(O)CO1)c(=O)n(C)c(=O)n2C(C)C,inhibition,[1],7.6%
Cc1cc(-c2nc(-c3ccc(OC(F)(F)F)cc3)no2)nn1Cc1ccnc(N2CCN(C3CC3)CC2)c1,inhibition,[1],-4.46%
Cc1ccc(CCCO)c(NCc2ccc3nc(NCCCN4CCOCC4)n(Cc4nc(C)ccc4O)c3c2)c1,inhibition,[1],-5.63%
COc1ccc(OCC2c3cc(OC)c(OC)cc3CCN2C(=O)c2cccc(Cl)c2)cc1 (stereo not given),inhibition,[1],-0.3%
Oc1ccc2c(c1)CC[C@H](c1ccccc1)[C@@H]2c1ccc(OCCN2CCCC2)cc1,inhibition,[1],-2.46%
O=c1cc(-c2ccccc2)oc2cc(O)c(O)c(O)c12,inhibition,[1],75.1%
CCNC(=O)NS(=O)(=O)c1sc(CC(C)C)cc1-c1ccc(Cn2c(-c3ccccc3)nc(OC)c2C=O)cc1,inhibition,[1],-1.89%
Cc1noc(C)c1-c1cc(O)cc(C(O)c2ccccc2)c1 (stereo not given),inhibition,[1],2.55%

# Source: ChEMBL document CHEMBL4808148, “HDAC6 screening dataset using tau-based substrate in an enzymatic assay yields selective inhibitors and activators” (2021)
